Laboratory results from PubChem BioAssay AID1159580 (chemical genetic matrix, 2015).
About 2,000 (36%) of roughly 5,500 compounds were called active. Inconclusive results (about 18%) are left out. Cut-off read from the data, not from the text of the source: active = normalized growth mostly below about 0.91 (no sharp cut-off); inconclusive = no clear call, values can overlap the other calls; inactive = mostly above about 0.92. The list shows a part of the results.

Test: chemical genetic growth profiling, strain panel (AID 1159580);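 note: tested at 20 µM; growth read once vehicle control cultures reached saturation at 30 °C; 1 = growth at the plate median or of vehicle wells; lower values mean less growth of the strain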
Details: growth OD

Measured: normalized growth

CO[C@@]1(NC(=O)C(C(=O)O)c2ccc(O)cc2)C(=O)N2C(C(=O)O)=C(CSc3nnnn3C)CO[C@@H]21 (some centres not stated)
inactive: S. cerevisiae deletion strains, locus YJR075W, strain HOC1, hits give low values 1.02 | S. cerevisiae deletion strains, locus YKL009W, strain mrt4, hits give low values 1 | S. cerevisiae deletion strains, locus YKL068W, hits give low values 1.01 | S. cerevisiae deletion strains, locus YKL085W, strain MDH1 (second series), hits give low values 1.01 | S. cerevisiae deletion strains, locus YKL085W, strain MDH1, hits give low values 1.01 | S. cerevisiae deletion strains, locus YKL160W, strain elf1, hits give low values 0.962 | S. cerevisiae deletion strains, locus YKL190W, strain CNB1, hits give low values 1.02 | S. cerevisiae deletion strains, locus YKR001C, strain vps1, hits give low values 1.02 | S. cerevisiae deletion strains, locus YKR026C, strain gcn3, hits give low values 0.998 | S. cerevisiae deletion strains, locus YKR091W, strain srl3, hits give low values 0.976 | S. cerevisiae deletion strains, locus YLL001W, strain dnm1, hits give low values 0.922 | S. cerevisiae deletion strains, locus YLL026W, hits give low values 0.986 | S. cerevisiae deletion strains, locus YLL041C, strain sdh2, hits give low values 0.988 | S. cerevisiae deletion strains, locus YLR027C, strain aat2, hits give low values 1 | S. cerevisiae deletion strains, locus YLR039C, strain RIC1, hits give low values 1.02 | S. cerevisiae deletion strains, locus YLR058C, strain SHM2, hits give low values 1.01 | S. cerevisiae deletion strains, locus YLR102C, strain apc9, hits give low values 1.02 | S. cerevisiae deletion strains, locus YLR113W, strain HOG1, hits give low values 0.995 | S. cerevisiae deletion strains, locus YLR221C, strain rsa3, hits give low values 0.945 | S. cerevisiae deletion strains, locus YLR258W, strain gsy2, hits give low values 0.984 | S. cerevisiae deletion strains, locus YLR262C, strain YPT6 (second series), hits give low values 0.946 | S. cerevisiae deletion strains, locus YLR262C, strain YPT6, hits give low values 0.999 | S. cerevisiae deletion strains, locus YLR268W, strain sec22, hits give low values 1.04 | S. cerevisiae deletion strains, locus YLR320W, strain mms22, hits give low values 0.967 | S. cerevisiae deletion strains, locus YLR330W, strain CHS5, hits give low values 1.01 | S. cerevisiae deletion strains, locus YLR342W, strain FKS1 (second series), hits give low values 0.996 | S. cerevisiae deletion strains, locus YLR342W, strain FKS1, hits give low values 0.99 | S. cerevisiae deletion strains, locus YLR357W, strain rsc2, hits give low values 0.945 | S. cerevisiae deletion strains, locus YLR370C, strain arc18, hits give low values 0.978 | S. cerevisiae deletion strains, locus YLR371W, strain rom2, hits give low values 1.03 | S. cerevisiae deletion strains, locus YLR384C, strain iki3, hits give low values 0.982 | S. cerevisiae deletion strains, locus YLR418C, strain cdc73, hits give low values 1.02 | S. cerevisiae deletion strains, locus YML016C, strain PPZ1, hits give low values 1 | S. cerevisiae deletion strains, locus YML032C, strain rad52, hits give low values 1.03 | S. cerevisiae deletion strains, locus YML120C, strain ndi1, hits give low values 0.951 | S. cerevisiae deletion strains, locus YML124C, strain tub3, hits give low values 1.01 | S. cerevisiae deletion strains, locus YMR058W, strain fet3, hits give low values 0.975 | S. cerevisiae deletion strains, locus YMR078C, strain ctf18, hits give low values 1.02 | S. cerevisiae deletion strains, locus YMR125W, strain sto1, hits give low values 0.953 | S. cerevisiae deletion strains, locus YMR129W, hits give low values 0.994 | S. cerevisiae deletion strains, locus YMR205C, strain PFK2, hits give low values 0.946 | S. cerevisiae deletion strains, locus YMR223W, strain ubp8, hits give low values 0.985 | S. cerevisiae deletion strains, locus YMR231W, strain pep5, hits give low values 0.991 | S. cerevisiae deletion strains, locus YMR263W, strain SAP30, hits give low values 1.02 | S. cerevisiae deletion strains, locus YMR307W, strain GAS1, hits give low values 0.971 | S. cerevisiae deletion strains, locus YNL067W, strain RPL9B, hits give low values 1.02 | S. cerevisiae deletion strains, locus YNL071W, strain lat1, hits give low values 0.989 | S. cerevisiae deletion strains, locus YNL128W, strain TEP1, hits give low values 1.01 | S. cerevisiae deletion strains, locus YNL153C, strain GIM3, hits give low values 1.01 | S. cerevisiae deletion strains, locus YNL183C, strain NPR1, hits give low values 0.949 | S. cerevisiae deletion strains, locus YNL209W, strain ssb2, hits give low values 0.978 | S. cerevisiae deletion strains, locus YNL233W, strain BNI4, hits give low values 1.01 | S. cerevisiae deletion strains, locus YNL248C, strain rpa49, hits give low values 1 | S. cerevisiae deletion strains, locus YNL250W, strain rad50, hits give low values 1.02 | S. cerevisiae deletion strains, locus YNL271C, strain bni1, hits give low values 1.01 | S. cerevisiae deletion strains, locus YNL298W, strain CLA4, hits give low values 1.02 | S. cerevisiae deletion strains, locus YNL307C, strain MCK1, hits give low values 1.01 | S. cerevisiae deletion strains, locus YNL322C, strain KRE1 (second series), hits give low values 0.971 | S. cerevisiae deletion strains, locus YNL322C, strain KRE1, hits give low values 1.01 | S. cerevisiae deletion strains, locus YNR049C, strain mso1, hits give low values 0.972 | S. cerevisiae deletion strains, locus YNR052C, strain pop2, hits give low values 1.02 | S. cerevisiae deletion strains, locus YOL006C, strain TOP1, hits give low values 1.06 | S. cerevisiae deletion strains, locus YOL012C, strain htz1 0.996 | S. cerevisiae deletion strains, locus YOL147C, strain pex11, hits give low values 1.01 | S. cerevisiae deletion strains, locus YOR001W, strain rrp6, hits give low values 1.01 | S. cerevisiae deletion strains, locus YOR061W, strain CKA2, hits give low values 1 | S. cerevisiae deletion strains, locus YOR069W, strain VPS5, hits give low values 1.01 | S. cerevisiae deletion strains, locus YOR070C, strain gyp1, hits give low values 0.992 | S. cerevisiae deletion strains, locus YOR080W, strain dia2, hits give low values 0.987 | S. cerevisiae deletion strains, locus YOR083W, strain WHI5, hits give low values 0.961 | S. cerevisiae deletion strains, locus YOR106W, strain vam3, hits give low values 0.973 | S. cerevisiae deletion strains, locus YOR136W, strain idh2, hits give low values 1.02 | S. cerevisiae deletion strains, locus YOR144C, strain elg1, hits give low values 1.02 | S. cerevisiae deletion strains, locus YOR184W, strain ser1, hits give low values 1.02 | S. cerevisiae deletion strains, locus YOR231W, strain MKK1, hits give low values 1 | S. cerevisiae deletion strains, locus YOR265W, strain rbl2, hits give low values 0.998 | S. cerevisiae deletion strains, locus YOR270C, strain vph1, hits give low values 0.967 | S. cerevisiae deletion strains, locus YOR290C, strain snf2, hits give low values 0.917 | S. cerevisiae deletion strains, locus YOR316C, strain cot1, hits give low values 1.02 | S. cerevisiae deletion strains, locus YPL051W, strain arl3, hits give low values 0.983 | S. cerevisiae deletion strains, locus YPL055C, strain LGE1, hits give low values 1.02 | S. cerevisiae deletion strains, locus YPL078C, strain atp4, hits give low values 0.97 | S. cerevisiae deletion strains, locus YPL106C, strain sse1, hits give low values 0.94 | S. cerevisiae deletion strains, locus YPL240C, strain hsp82, hits give low values 0.981 | S. cerevisiae deletion strains, locus YPL241C, strain CIN2, hits give low values 1 | S. cerevisiae deletion strains, locus YPL256C, strain CLN2, hits give low values 0.961 | S. cerevisiae deletion strains, locus YPR119W, strain clb2, hits give low values 1.02 | S. cerevisiae deletion strains, locus YPR141C, strain kar3, hits give low values 1.02 | S. cerevisiae deletion strains, locus YPR163C, strain tif3, hits give low values 1.02 | S. cerevisiae deletion strains, locus YPR167C, strain met16, hits give low values 1.02 | S. cerevisiae deletion strains, strain wtn01, hits give low values 1.02 | S. cerevisiae strains, strain wild type, hits give low values 1.01
